Screens as filed in PubChem.
Sampled rows, rich in hits. Any-hit rate of the full collection: about 12%.
PLK1 PBD block – inhibitors of human PLK1 polo-box domain binding; P53350; Plk1 PBD binding of FITC phosphopeptide, fluorescence polarization; Potency, µM, for inactives: max response, negative = inhibition, hits mostly inhibitors; hit rate 2.8% among 360,000; AID 720504; also: series mostly up to about 57 µM; nearly all actives have a fitted effect of over 65% in size
Target sequence (P53350 whole entry, looked up, the tested form may be a part): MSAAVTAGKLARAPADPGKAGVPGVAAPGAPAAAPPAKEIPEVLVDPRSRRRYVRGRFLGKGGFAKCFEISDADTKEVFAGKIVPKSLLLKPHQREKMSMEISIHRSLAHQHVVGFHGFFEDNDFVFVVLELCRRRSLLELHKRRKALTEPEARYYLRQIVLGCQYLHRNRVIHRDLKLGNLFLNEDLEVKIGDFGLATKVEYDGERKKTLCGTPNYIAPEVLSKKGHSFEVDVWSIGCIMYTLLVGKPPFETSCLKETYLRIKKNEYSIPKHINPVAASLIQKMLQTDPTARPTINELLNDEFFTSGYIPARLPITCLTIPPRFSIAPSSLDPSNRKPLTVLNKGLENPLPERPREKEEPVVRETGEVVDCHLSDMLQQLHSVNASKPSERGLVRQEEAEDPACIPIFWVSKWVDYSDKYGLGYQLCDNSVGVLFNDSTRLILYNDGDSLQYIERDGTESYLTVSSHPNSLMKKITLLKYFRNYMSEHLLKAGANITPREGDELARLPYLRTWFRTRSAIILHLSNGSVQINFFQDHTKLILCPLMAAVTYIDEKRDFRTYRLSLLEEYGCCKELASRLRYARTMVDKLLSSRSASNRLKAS
RORg inh – ROR gamma (mouse) transcription inhibition; hit rate 5.4% among 310,000; Drosophila S2 Gal4-RORgamma UAS-luciferase reporter, 20 h; P51450; Potency, µM (top dose mostly 53.6 µM), inactives show top-dose activity change, negative = inhibition, usual class: inhibitors; also: nearly all actives have a fitted effect of over 60% in size
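Stably transfected Drosophila Schneider cells are the test system, with ROR gamma fused to Gal4 and luciferase under UAS control; luminescence is read after 20 hr of 700 uM copper sulfate induction at ambient temperature.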
VP16 counter – counter-screen for ROR gamma inhibitors: Gal4-VP16 reporter; Drosophila S2 Gal4-VP16 UAS-luciferase, luminescence, 20 h; Potency, µM (doses to about 53.6 µM), without a hit: at the highest dose activity, negative = inhibition, usual class: inhibitors; hit rate 3.5% among 310,000;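 also: Gal4-VP16 expression switched on by copper sulfate through the metallothionein promoter; nearly all actives have a fitted effect of over 50% in size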
ALDH1A1 block – ALDH1A1 (human) enzyme inhibition; Potency, µM (titrated, usually from 75.3 µM), inactives show top-dose activity, negative = inhibition, usual class: inhibitors; AID 1030; hit rate 7.3% among 220,000; Purified ALDH1A1, NADH fluorescence, propionaldehyde substrate; P00352; active = well fitted inhibition curve with a large enough effect, not every such curve was filed as active; inconclusive = small, poorly fitted or top-dose-only effect, or another doubt; inactive = no such curve, though single readings can be large or run the other way;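 also: plate controls were no enzyme wells and a reference inhibitor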
Sfp inh – Sfp phosphopantetheinyl transferase inhibition | Q9F4F7 | Biochemical Sfp PPTase activity, qHTS | Potency, µM, for the others: largest response in the series, negative = inhibition, most hits filed as inhibitors | hit rate 3.5% among 310,000 | AID 1490;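 also: the enzyme is Sfp with the accession as filed and its product quenches rhodamine fluorescence; 0% = enzyme reaction without inhibitor and -100% = no enzyme wells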
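Buffer: 50 mM Hepes-Na pH 7.6, 10 mM MgCl2, 0.01% Nonidet P-40, 0.01% BSA. Enzyme 15 nM, pre-exposed to compound 15 min; substrates then added and fluorescence change tracked over 30 min.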
* = called active by the depositor; [ ] = remark or other dose. Unless noted, calls follow the shape of the dose curve; as a rule, active = well fitted curve in the direction sought with a large enough effect; inconclusive = small, poorly fitted or top-dose-only effect, or another doubt; inactive = no such curve, though single readings can be large; an effect the other way counts as inactive or inconclusive. Unless noted, % is scaled to controls: 0 for no effect and ±100 for the full control effect; potency is read from the fitted curve at half-maximal effect.

For O=S(=O)(Nc1nc(-c2sccc2Cl)cs1)c1cc(Cl)ccc1Cl the results were PLK1 PBD block 17µM*, RORg inh 25%, VP16 counter -5%, ALDH1A1 block -7% and Sfp inh -24%.
`Cc1ccc2nc(Cl)c3nnnn3c2c1` gave PLK1 PBD block 15µM*, RORg inh 29%, VP16 counter -4%[10 µM], ALDH1A1 block 28µM* and Sfp inh -13%.
Cc1ccccc1NC(=S)N(Cc1cccnc1)Cc1ccccc1Cl was read as PLK1 PBD block -27%, RORg inh 2.2µM*, VP16 counter -16%, ALDH1A1 block inconclusive and Sfp inh 6%.
For CCC(CC)C(=O)N(C)c1c(C)nc2c(OCC(=O)C(C)(C)C)cccn12 the results were PLK1 PBD block -11%.
For CC(=O)NCCNc1ncnc2ccc(-c3ccc(C(=O)N(C)C)cc3)cc12 the results were RORg inh -1%, VP16 counter 9%, ALDH1A1 block inconclusive and Sfp inh -6%.
For CCN(CC)S(=O)(=O)c1ccc(NC2=NS(=O)(=O)c3ccccc32)cc1 the results were PLK1 PBD block 1%, RORg inh 6%, VP16 counter -1%, ALDH1A1 block inconclusive and Sfp inh 7%.
For Cc1ccc(SCc2[nH]nc3c2C(c2ccc(C)o2)C(C#N)=C(N)O3)cc1 (stereo not given) the results were PLK1 PBD block inconclusive, RORg inh 12%, VP16 counter -7%, ALDH1A1 block inconclusive and Sfp inh inconclusive.
CN(CCCC(=O)Nc1ccncc1)S(=O)(=O)c1ccc(Cl)cc1 was read as PLK1 PBD block -3%, RORg inh 25%, VP16 counter 16µM*, ALDH1A1 block 7% and Sfp inh 0%.
O=C1CNc2cc(Cl)ccc2N1 was read as PLK1 PBD block -24%.
For COc1ccc(CCNC(=S)Nc2ccccc2)cc1 the results were PLK1 PBD block 1%, RORg inh 2µM*, VP16 counter 7.1µM*, ALDH1A1 block -12% and Sfp inh 3%.
O=C(CCc1ccccc1)NNC(=O)c1ccc(Cl)cc1 was read as PLK1 PBD block 7%, RORg inh -31%, VP16 counter -2% and Sfp inh 1%.
`COc1cccc([C@@H]2Oc3ccc(OC)cc3/C(=N/OC[C@@H](C)[C@H](OCc3ccccc3)C(C)C)[C@@H]2O)c1` gave RORg inh 23%[10 µM], VP16 counter -2%[10 µM], ALDH1A1 block -1%[13.5 µM] and Sfp inh 20%.
Screening Cn1c(=O)[nH]c(=O)c2c1nc(N1CCCCC1)n2CCCSc1nnnn1-c1ccccc1 returned PLK1 PBD block -8%, RORg inh inconclusive, VP16 counter -6%, ALDH1A1 block 7.9µM* and Sfp inh -3%.
`C(=N\Nc1nc2ccccc2s1)/c1ccc2c(c1)OCO2` gave PLK1 PBD block 3%, RORg inh 7.9µM*, VP16 counter 7.1µM*, ALDH1A1 block 3% and Sfp inh -17%.
CC(C)NC(=S)N/N=C/c1ccc(N2CCOCC2)cc1 was read as PLK1 PBD block -2%, RORg inh 2.8µM*, VP16 counter 4.5µM*, ALDH1A1 block inconclusive and Sfp inh 5%.
`O=CC1=C(N2CCOCC2)/C(=C/c2ccc(Cl)cc2)CC1` gave PLK1 PBD block inconclusive, RORg inh -20%, VP16 counter -10%, ALDH1A1 block 11µM* and Sfp inh -13%.
CC(=O)Nc1nc(-c2ccccc2)nc(C)c1C(C)=O was read as PLK1 PBD block -5%, RORg inh -3%, VP16 counter 11%, ALDH1A1 block 8% and Sfp inh 11%.
FC(F)(F)c1nc2nccnc2[nH]1 was read as PLK1 PBD block 5%.
O=C(Nc1nccs1)C1CC2CCC1C2 (stereo not given) was read as PLK1 PBD block -2%, RORg inh 7.9µM*, VP16 counter -5%, ALDH1A1 block -3% and Sfp inh 8%.
